# From PubChem BioAssay AID540299 (ICCB-Longwood Screening Facility, Harvard Medical School, 2011)
# Out of some 100,000 compounds screened, about 440 (0.44%) were called active. This is one part of a sample in which actives are shown more often than they occur. Values without a mark were called inactive. Cut-off read from the data, not from the text of the source: active = inhibition above about 21% (passing the limit was not always enough); inactive = the rest.
# Molecular target: 1,4-dihydroxy-2-naphthoyl-CoA synthase (Mycobacterium tuberculosis (strain ATCC 25618 / H37Rv)) (UniProt P9WNP5)
# Sequence (P9WNP5 whole entry, looked up): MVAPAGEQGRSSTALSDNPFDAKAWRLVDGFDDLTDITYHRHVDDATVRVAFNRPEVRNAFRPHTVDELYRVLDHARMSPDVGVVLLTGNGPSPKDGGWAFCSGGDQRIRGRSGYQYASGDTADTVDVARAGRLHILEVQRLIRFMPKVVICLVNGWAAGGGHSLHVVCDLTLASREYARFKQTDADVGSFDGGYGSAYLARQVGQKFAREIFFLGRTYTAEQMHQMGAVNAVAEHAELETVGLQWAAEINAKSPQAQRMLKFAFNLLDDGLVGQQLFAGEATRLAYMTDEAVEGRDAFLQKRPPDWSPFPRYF
# Experiment: M. tuberculosis MenB inhibitors, primary screen, biochemical, absorbance (AID 540299)
# Details: MenB enzyme assay, absorbance read-out; active compounds read high; concentration not given here
row,SMILES,inhibition
1,CCCN(CCC)C(=O)c1cc(-c2ccccc2)n[nH]1,2.47%
2,O=C(O)CC(c1ccccc1)c1cc(Cl)ccc1O (stereo not drawn),2.19%
3,Cc1ccc(-c2csc3ncnc(NCCO)c23)cc1,-19.8%
4,N#CSc1ccc(N2CCCCC2)cc1,-10.6%
5,Cc1cc(NC(=O)COC(=O)C2CSC3(C)CCC(=O)N23)no1 (stereo not drawn),-17%
6,O=C(COC(=O)Cn1[nH]c(=O)c2ccccc2c1=O)Nc1ncc(Cl)cc1Cl,1.74%
7,O=C(COc1ncnc2c1cnn2-c1ccccc1)N1CCc2ccccc21,-28.4%
8,O=S1(=O)CCC(NC2CCCCC2)C1 (stereo not drawn),49.9% (active)
9,CCOC(CSc1nnc2c3ccccc3n(CC)c2n1)OCC,-14%
10,COc1ccc(-c2noc(N3CCN(c4ccc(OC)cc4)CC3)n2)cc1,1.43%
11,O=C1NC(c2cccc(F)c2)=N/C1=C/c1cc2c(cc1Cl)OCO2,-89%
12,CC(Oc1ccccc1)c1nn2c(-c3cccnc3)nnc2s1 (stereo not drawn),-64.7%
13,Cn1c(=O)c(=O)n(C)c2cc(N3CCCCC3)c(NS(=O)(=O)c3ccc(Br)s3)cc21,-15.3%
14,O=C(O)C1C2C=CC(O2)C1C(=O)NCCc1cccc(Cl)c1 (stereo not drawn),-14.4%
15,COc1ccccc1CNCCN1CCOCC1,38.3% (active)
16,CS(=O)(=O)Cc1ccccc1,28.2% (active)
17,COc1ccccc1COCC(O)CN1CCC(=O)CC1 (stereo not drawn),-22.7%
18,COc1cc(C)cc(CN2CCN(S(=O)(=O)c3ccccc3C#N)CC2)c1O,-41.6%
19,CN1C(=O)c2cccc(NC(=O)c3ccccc3)c2C1=O,-46.4%
20,O=C(COn1nnc2ccccc21)N1CCC(Cc2ccccc2)CC1,-32.5%
21,CCCC(=O)N1CCN(c2ccc(NC(=O)c3ccco3)cc2Cl)CC1,36.3% (active)

row,SMILES,inhibition
1,CC1Sc2nnc(-c3ccc(OC(F)F)cc3)n2N=C1c1ccc(NS(C)(=O)=O)cc1 (stereo not drawn),-9.43%
2,CCCNC(=O)c1cc(C(C)C)on1,-9.37%
3,C=COc1ccc(N)cc1,-24.2%
4,O=C1C2N=NN(CC(=O)N(c3ccccc3)c3ccccc3)C2C(=O)N1c1ccc(Cl)cc1 (stereo not drawn),-6.55%
5,COc1ccc(N2CCN(C(=S)C3CCCCC3)CC2)cc1,1.7%
6,CCC(=O)c1c(O)ccc2c(C)cc(=O)oc12,2.91%
7,COCC(=O)N(CCc1ccccc1)Cc1cc2cccc(C)c2n2nnnc12,5.43%
8,N#CC(C#N)=Cc1ccc(OC(=O)c2cccs2)cc1,0.71%
9,CCN(CC)C(=O)COc1ccc(/C(C)=N/NC(=O)Cc2ccccc2)cc1,-14.7%
10,O=C(OCc1ccc(-c2cc(C(F)(F)F)cc(C(F)(F)F)c2)o1)c1ccc2c(c1)CCO2,-6.53%
11,CNCC(O)CN1CCN(c2ccccc2OC)CC1 (stereo not drawn),-10.5%
12,CCOC(=O)c1c(NC(=O)c2cc(-n3cnnc3)ccc2Cl)sc2c1CCCC2,-11.9%
13,Cn1c(=N)n(CC(=O)C23CC4CC(CC(C4)C2)C3)c2ccccc21,-12%
14,COc1ccc(C(=O)OCc2ccccn2)cc1,-2.18%
15,O=C(c1ccco1)N1CCCCCCC1,1.17%
16,O=C(O)CSc1ccc2nnc(-c3ccc(F)cc3)n2n1,-23.7%
17,CC1(C)CC(=O)C2=C(C1)N=C1SCCC(=O)N1C2c1ccc(Br)cc1 (stereo not drawn),-1.14%
18,O=C(c1ccccc1)N1CCN(c2cccc(Cl)c2)CC1,-21%
19,Clc1cccc(Nc2nnc(-c3ccc(Br)cc3)o2)c1,1.27%
20,O=C(O)/C(=C/C(=O)c1ccccc1)Nc1ccc(OC(F)(F)F)cc1,32.1% (active)
21,COc1ccc(-c2noc(CC(=O)N(C(C)C)C3CCCCC3)n2)cc1,-38.9%

row,SMILES,inhibition
1,CC(=O)N(Cc1cc2ccccc2[nH]c1=O)c1ccccc1,-11.4%
2,COc1ccc(C(=O)NNc2nnc(C(C)(C)C)c(=O)n2N)cc1,1.4%
3,O=C(O)c1ccc(NC(=O)C2CC2)cc1,0%
4,CCOC(=O)c1[nH]cnc1C(=O)NC1CCCCC1,-17.9%
5,Cc1ccc2[nH]c(=O)c(C(c3nnnn3C3CCCC3)N(C)C3CCCCC3)cc2c1 (stereo not drawn),3.2%
6,COC(=O)c1c(NC(=O)CCN2CCOCC2)sc2c1CCCC2,-12.6%
7,Cc1nc2ccc(NC(=O)CC(C)(C)C)cc2s1,-7.18%
8,CN1C(C(=O)NC2CCCC2)=CC(c2cccs2)=NS1(=O)=O,-18.8%
9,COc1cc(CNC(=O)c2ccc(N(C)C)cc2)cc(OC)c1OC,-9.81%
10,Oc1ccc(-n2cccc2)cc1,-10.9%
11,Cc1noc2nc(C(F)(F)F)cc(C(F)(F)F)c12,-1.29%
12,O=C(CCn1c(=O)c2cccn2c2ccc(F)cc21)NC1CCCCC1,-14.7%
13,CCC(=O)Nc1cc(NC(=O)c2ccco2)ccc1C,3.59%
14,CC1CCCCN1CC(=O)Nc1cc(C(C)(C)C)nn1-c1ccccc1 (stereo not drawn),7.46%
15,Cc1ccc2c(c1)c1c3n2CCN(C2CCO2)C3CCC1 (stereo not drawn),-8.76%
16,COc1cccc2c1C(=O)C1C(O)=C3C(=C(O)C1C2=O)C[C@@](O)(C(=O)CO)C[C@@H]3OC1CC(N)C(O)C(C)O1 (stereo partly drawn),4.12%
17,O=C(O)C1CC=CCC1C(=O)NCCc1ccccc1 (stereo not drawn),36% (active)
18,O=C(CN1CCCCC1)N1N=C(c2cccs2)CC1c1ccc(O)cc1 (stereo not drawn),-15.9%
19,Cc1oc(-c2ccc(Cl)cc2)nc1CSCC(=O)N1CCc2ccccc21,8.32%
20,CN(Cc1cccc(Cl)c1Cl)CC(O)COCc1ccccc1 (stereo not drawn),-5.12%
21,C=CCSc1nnc(NC(=O)CSc2nc(C)cc(=O)[nH]2)s1,-17%
